Bioassay records as filed in PubChem.
PNC assembly inh: High Content Assay for Compounds that inhibit the Assembly of the Perinucleolar Compartment. activity change (PNC), negative = inhibition, % at 10 µM. 140,000 tested, 3.1% active. AID 2417, 2010. PC3M PTB-GFP, PNC prevalence imaging, 16 h; stronger effect = lower value;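 active = readout at or below -70, meaning at least 70% loss of cells showing the perinucleolar compartment, a nuclear body marking cancer cells; inconclusive = readout between -30 and a set limit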;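 also: plate controls were DMSO wells for no effect and camptothecin positive control wells for full effect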
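PC3M cells stably expressing PTB-GFP, 750–1000 cells/well, treated 16 h at 37 °C with compound (23 nl of library stock), in duplicate. After paraformaldehyde fixation and Hoechst stain, imaged at 20x; PNC prevalence scored by image analysis.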
ALDH1A1 inh: qHTS Assay for Inhibitors of Aldehyde Dehydrogenase 1 (ALDH1A1); Purified ALDH1A1, NADH fluorescence, propionaldehyde substrate; Potency, µM (doses to about 75.3 µM), for inactives: at the top dose activity, negative = inhibition, usual class: inhibitors; 220,000 tested, 7.3% active;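 also: potency is read from the fitted curve at half-maximal effect; plate controls were no enzyme wells and a reference inhibitor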
Target sequence (P00352 whole entry, looked up): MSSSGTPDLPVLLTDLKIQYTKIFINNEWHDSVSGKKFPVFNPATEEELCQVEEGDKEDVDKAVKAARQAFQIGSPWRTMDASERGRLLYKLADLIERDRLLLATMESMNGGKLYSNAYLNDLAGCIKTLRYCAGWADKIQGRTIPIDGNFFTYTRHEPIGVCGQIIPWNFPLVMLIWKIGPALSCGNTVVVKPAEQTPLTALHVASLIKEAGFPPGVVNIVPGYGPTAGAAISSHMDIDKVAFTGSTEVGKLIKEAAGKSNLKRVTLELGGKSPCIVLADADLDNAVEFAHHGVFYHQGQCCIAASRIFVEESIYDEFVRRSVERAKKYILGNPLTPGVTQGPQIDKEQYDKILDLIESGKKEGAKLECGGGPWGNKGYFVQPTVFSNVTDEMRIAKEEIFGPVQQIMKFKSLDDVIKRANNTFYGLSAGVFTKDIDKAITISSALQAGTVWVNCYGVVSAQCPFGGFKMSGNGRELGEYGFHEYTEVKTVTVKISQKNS
HTT cytoprotect: qHTS Multiplex Assay to Identify Dual Action Probes in a Cell Model of Huntington: Cytoprotection (ATP); PC12 HTT-Q103 induced, cytoprotection, ATP luminescence, 40 h; Potency, µM (series often up to 56.4 µM), without a hit: cytoprotection (ATP increase), hits mostly activators; 230,000 tested, 0.14% active; AID 1471, 2008; active = well fitted curve in the direction sought with a large enough effect; inconclusive = small, poorly fitted or top-dose-only effect, or another doubt; inactive = no such curve, though single readings can be large; an effect the other way counts as inactive or inconclusive; also: potency is read from the fitted curve at half-maximal effect; % of control where 0% means no effect; nearly all actives have a fitted effect of over 45% in size
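Compounds added alongside 100 nM tebufenozide, which induces toxic Q103 huntingtin exon 1-GFP in stable PC12 cells; surviving cells quantified by luminescent ATP measurement. Medium: phenol red-free DMEM, 5% equine and 5% calf serum.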
HttQ103 aggreg: qHTS Multiplex Assay to Identify Dual Action Probes in a Cell Model of Huntington: Aggregate Formation (GFP); PC12 HttQ103-GFP aggregates, Acumen cytometry, 40 h; Potency, µM (series often up to 46.1 µM), for the others: at the top dose activity change, negative = inhibition, most hits filed as inhibitors; 220,000 tested, 1.1% active; active = well fitted curve in the direction sought with a large enough effect; inconclusive = small, poorly fitted or top-dose-only effect, or another doubt; inactive = no such curve, though single readings can be large; an effect the other way counts as inactive or inconclusive; also: potency is read from the fitted curve at half-maximal effect; % is scaled to controls: 0 for no effect and ±100 for the full control effect; nearly all actives have a fitted effect of over 60% in size
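PC12 cells with ecdysone-inducible HTT exon1 Q103-GFP, induced by 100 nM tebufenozide, given compounds in a concentration series. GFP aggregates (1–25 um, 6 SD above background) counted in lysates by laser-scanning cytometry, 488 nm excitation.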
RGS12 GoLoco inh: qHTS Assay for Inhibitors of RGS12 GoLoco Motif Activity (Red Fluorophore); Potency, µM (doses to about 61.6 µM), without a hit: top-dose activity, negative = inhibition, actives largely listed as inhibitors; Guanine nucleotide-binding protein G(i) subunit alpha-1 (Homo sapiens), P63096; Gai1:RGS12 GoLoco peptide FP, rhodamine, 10 min; 230,000 tested, 0.44% active; active = well fitted inhibition curve with a large enough effect, not every such curve was filed as active; inactive = no such curve, though single readings can be large or run the other way; also: potency is read from the fitted curve at half-maximal effect; % is scaled to controls: 0 for no effect and ±100 for the full control effect; nearly all actives have a fitted effect of over 30% in size
HPGD inh: qHTS Assay for Inhibitors of HPGD (15-Hydroxyprostaglandin Dehydrogenase); 15-hydroxyprostaglandin dehydrogenase [NAD(+)] (Homo sapiens), P15428; purified HPGD, NADH fluorescence kinetic, PGE2 substrate; Potency, µM, without a hit: top-dose activity change, negative = inhibition, most hits filed as inhibitors; 150,000 tested, 4.3% active; AID 894, 2007; also: potency is read from the fitted curve at half-maximal effect; % is scaled to controls: 0 for no effect and ±100 for the full control effect
Target sequence (P15428 whole entry, looked up): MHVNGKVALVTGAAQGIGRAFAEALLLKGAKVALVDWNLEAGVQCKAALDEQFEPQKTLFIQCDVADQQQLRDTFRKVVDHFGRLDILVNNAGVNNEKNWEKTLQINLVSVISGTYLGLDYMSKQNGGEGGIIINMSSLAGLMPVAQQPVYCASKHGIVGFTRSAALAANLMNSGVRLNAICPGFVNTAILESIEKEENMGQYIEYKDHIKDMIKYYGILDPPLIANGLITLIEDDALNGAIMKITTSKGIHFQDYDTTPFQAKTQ
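NADH formation kinetics: reaction with 30 uM PGE2 and 1 mM NAD+ (final), 20 nM enzyme, Tris-HCl pH 8 with Tween 20, after 15 min compound preincubation at room temperature. Fluorescence change, last versus first of five reads.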
Starred values were filed as active, the others as inactive; ? = inconclusive; . = not tested or not shown; ! = not active in a repeat; [ ] = another dose, or the depositor's remark. Shown are actives, neighbours in structure and some others; about 11% of the full set was active somewhere. Unless noted, calls follow the shape of the dose curve; as a rule, active = well fitted inhibition curve with a large enough effect (not every such curve was filed as active); inconclusive = small, poorly fitted or top-dose-only effect, or another doubt; inactive = no such curve, though single readings can be large or run the other way.

SMILES	PNC assembly inh	ALDH1A1 inh	HTT cytoprotect	HttQ103 aggreg	RGS12 GoLoco inh	HPGD inh
COc1ccc(NCc2nnc(SCC(=O)Nc3cc(C)cc(C)c3)o2)cc1	25	3.2µM*	-3%[10 µM]	19%	9%	-29%
Cc1ccc(CCN2CC(C(=O)NCc3ccco3)CC2=O)cc1 (stereo not given)	?	28µM*	-10%	9%	-6%	-12%
COc1ccccc1N1CCN(C(=O)c2ccc([N+](=O)[O-])s2)CC1	-4	11%	-12%[10 µM]	19%	.	.
COC(=O)c1sc2nc(C)c([N+](=O)[O-])c(C)c2c1N	-13	6%	-3%[10 µM]	?	-7%	-13%
Cc1cccc2c(C(=O)N3CCN(C(=O)c4ccco4)CC3)cc(-c3cccc(Br)c3)nc12	.	?	29%[10 µM]	8.9µM*	12%	.
Cn1nnnc1N=N/C(=N/Nc1ccccc1)c1ccccc1	.	.	-87%[10 µM]	?	9%	.
CC1CCCC(C)N1C(=O)COc1ccc(C(=O)N/N=C/c2ccc(C(=O)O)cc2)cc1 (stereo not given)	.	-2%	-23%	-5%	7%	.
COc1ccc(CC(=O)c2ccc(O)cc2O)cc1	.	?	-189%	-3%[9.22 µM]	-61%	25µM*
COc1cccc(N2C(=O)C(CC(=O)Nc3ccc(F)cc3)N(C3CCCCC3)C2=O)c1 (stereo not given)	-29	8%	-24%	-16%	10%	-3%
CN[C@@H](CC(C)C)C(=O)N[C@@H]1C(=O)N[C@H](CC(N)=O)C(=O)N[C@H]2C(=O)N[C@H]3C(=O)N[C@H](C(=O)N[C@H](C(=O)O)c4cc(O)cc(O)c4-c4cc3ccc4O)[C@H](O)c3ccc(c(Cl)c3)Oc3cc2cc(c3O[C@@H]2O[C@@H](CO)[C@@H](O)[C@@H](O)[C@H]2O[C@H]2C[C@](C)(N)[C@H](O)[C@H](C)O2)Oc2ccc(cc2Cl)[C@@H]1O	.	.	-12%[1.9 µM]	.	.	.
CCOc1ccccc1C(=O)NC1CC2CCCC(C1)N2Cc1nnnn1Cc1ccco1 (stereo not given)	-7	1µM*	-31%	-6%	8%	0%
O=C(NNC1=NCCC1)c1cccc(S(=O)(=O)N2CCOCC2)c1	12	4%	10%[10 µM]	-14%	5%	-2%
CN(Cc1ccc(-n2cccn2)cc1)C(=O)c1cnn2c1NC(c1ccco1)CC2C(F)(F)F (stereo not given)	8	7.9µM*	26%[10 µM]	?	167%	-26%
COc1cc2nc(SCC(=O)NCCc3ccccc3)n(Cc3ccco3)c(=O)c2cc1OC	36	3.5µM*	-11%[0.074 µM]	12%	2%	-10%
COCCNC(=O)C(c1cccnc1)N(Cc1ccc(C)cc1)C(=O)Cn1nnc2ccccc21 (stereo not given)	.	4%	-19%[10 µM]	-1%[9.22 µM]	13%	.
CC(C)CC(NC(N)=O)C(=O)Nc1ccc2c(c1)OCO2 (stereo not given)	.	18µM*	-35%	-3%	30%	.
CC(C)(C)c1ccc(O)c(CN(Cc2cc(C(C)(C)C)ccc2O)C2CCCCC2)c1	.	8%[13.5 µM]	-1%[10 µM]	.	2%[14.2 µM]	-12%
O=C(NCCN1CCOCC1)c1ccc(CS(=O)(=O)c2ccc(Cl)cc2)o1	36	3%	9%	2%	-4%	-4%
O=C(Nc1ccc(N2CCN(c3ccc(O)cc3)CC2)cc1)Oc1ccccc1	17	11µM*	-16%	15%	-7%	-2%
Cc1nnc(SCC(=O)N2CCc3ccccc32)s1	18	28µM*	-5%	24%	-4%	-10%
CCN(CC(=O)NC1CCCC1)S(=O)(=O)c1ccc(C)cc1	?	-1%	5%	-20%	-7%	-13%
Cc1ccc(C(=O)N2NC(c3ccccc3F)C3C(=O)N(c4cccc(C)c4)C(=O)C32)cc1 (stereo not given)	38	2.5µM*	.	3%	-6%	-28%
CC(=O)NC1(C(=O)O)CCCC1	.	.	14%[10 µM]	-15%[9.22 µM]	8%	.
CCOC(=O)c1ccc(NC(=S)NCCC2=CCCCC2)cc1	-10	?	-2%[10 µM]	-5%	-1%	14µM*
COc1ccc(S(=O)(=O)Nc2ccc(Oc3ncccn3)c(Cl)c2)cc1	0	-2%	4%	-12%	0%	14µM*
SMILES	PNC assembly inh	ALDH1A1 inh	HTT cytoprotect	HttQ103 aggreg	RGS12 GoLoco inh	HPGD inh
COc1ccc(C2C(C#N)=C(N)Nc3onc(C(C)(C)C)c32)c(OC)c1 (stereo not given)	?	13%	.	10%	2%	-6%
CCn1cc(-c2csc(N)n2)c(C)n1	.	0%	-65%	-15%	15%	.
Cc1cccc(NC(=O)CN2C(=O)N/C(=C/c3ccc(-c4cccc(C(=O)O)c4C)o3)C2=O)c1	.	-1%	-36%	-1%[9.22 µM]	7%	.
COc1ccc(-n2c(=S)[nH]c3cc(C(=O)NCCCN4CCCC4=O)ccc3c2=O)cc1	-3	18µM*	17%	-10%	-8%	-9%
COc1ccc(C(CNC(=O)c2ccc(S(=O)(=O)N(C)C)cc2)N2CCCC2)cc1 (stereo not given)	.	4.5µM*	-4%	6%	-3%	.
CCCCCCCC/C=C\CCCCCCCC(=O)NC(C)C(=O)O (stereo not given)	.	0%	-3%	.	2%	-1%
O=C(COc1cccc2ccccc12)NCc1cccnc1	.	-8%	-21%	-10%	11%	.
COc1cccc(CNC(=O)Cn2cccc2)c1	14	-1%	?	7%	20%	14µM*
CCC(=O)CC(NC(=O)OC)c1ccc(F)cc1 (stereo not given)	.	13%[13.5 µM]	-11%[10 µM]	.	.	.
CCC(CO)NC(=O)c1cc2c(s1)CCC2 (stereo not given)	56	3%	-9%	-15%	2%	-4%
CCCNC(=O)CN1C(=O)NC(CCSC)C1=O (stereo not given)	.	.	9%[10 µM]	-8%[9.22 µM]	-2%	.
COCCNc1nc(-c2ccc(OC)cc2)c(-c2ccc(OC)cc2)s1	.	28µM*	-11%[10 µM]	?	11%	.
COc1cc(NC(=O)COC(=O)Cc2ccc(-c3ccccc3)cc2)cc(OC)c1	-102*	?	.	1%	46%	-22%
O=C(Nc1cccs1)Nc1ccccc1Cl	-82*	?	-1%	-28%[9.22 µM]	28%	?
CC(=O)c1cccc(NC(=O)Cn2nc(-c3ccc(Cl)cc3)ccc2=O)c1	.	7.9µM*	16%[10 µM]	9%[9.22 µM]	18%	.
CCOC(=O)C1CCCN(CCC(=O)Nc2cccc(C)c2)C1 (stereo not given)	.	-6%	17%[10 µM]	6%[9.22 µM]	2%	.
Cn1cc(C(=O)NCc2cccs2)c(=O)c2cc(S(=O)(=O)N3CCCC3)ccc21	-4	4.5µM*	.	11%	-2%	-8%
